What all share (experiment): NCI-60 one-dose screen, 48 h (100 = growth as untreated, 0 = no growth, -100 = all killed)
The subject of one assay is SK-MEL-2 melanoma. The note with it: 10 µM.
The subject of the next assay is SN12C renal. The settings on record: 10 µM.
Another assay relates to TK-10 renal. The note with it: 10 µM unless noted.
The test system of a further assay is ACHN renal. The settings on record: 10 µM.
For a further assay, the system named is CAKI-1 renal. The note with it: 10 µM.
The test system of another assay is A498 renal. The note with it: 10 µM.
The subject of a further assay is CCRF-CEM leukemia. The settings on record: 10 µM.
A further assay relates to MOLT-4 leukemia. The note with it: 10 µM.
The subject of the next assay is SR leukemia. The note with it: 10 µM.
A further assay relates to RPMI-8226 leukemia. The note with it: 10 µM.
The next assay deals with OVCAR-8 ovarian. The settings on record: 10 µM.
The test system of the next assay is OVCAR-5 ovarian. The settings on record: 10 µM.
A further assay concerns SK-OV-3 ovarian. The settings on record: 10 µM.
A further assay has as its system IGROV1 ovarian. The note with it: 10 µM.
The next assay relates to OVCAR-3 ovarian. The settings on record: 10 µM.
A further assay relates to HS 578T breast. The settings on record: 10 µM.
For the next assay, the system named is NCI/ADR-RES ovarian. The note with it: 10 µM.
In another assay the test system is EKVX NSCLC. The note with it: 10 µM.
The next assay deals with UO-31 renal. The note with it: 10 µM.
The subject of the next assay is OVCAR-4 ovarian. The note with it: 10 µM.

About 83,000 compounds went through this panel and 20% of them were active in at least one assay; those are over-represented in the sample as a whole.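 Single-dose data. Exposure time 48 hours. Values below 10 considered active.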 A number with no mark means an inactive call. Activity calls are given as the source filed them.

On to `COc1cc(C2c3cc4c(cc3C3OC(=O)C2C3CO)OCO4)cc(OC)c1OC` (configuration not stated), for which the growth in the assay with SK-MEL-2 melanoma is 7.33% (active); in the assay with SN12C renal, 23.8%; in the assay on TK-10 renal, 49.6%; in the assay with ACHN renal, 24.9%; with CAKI-1 renal, 37.4%; in the assay on A498 renal, -7.83% (active). In addition, the growth in the assay with CCRF-CEM leukemia is -7.15% (active); in the assay with MOLT-4 leukemia, -9.4% (active); in the assay on SR leukemia, 4.01% (active); in the assay with RPMI-8226 leukemia it was 18.3%; in the assay on OVCAR-8 ovarian, 3.3% (active); in the assay on OVCAR-5 ovarian, 27.1%. Besides, the growth in the assay with SK-OV-3 ovarian is -7.31% (active); in the assay on IGROV1 ovarian it was 13.7%; in the assay on OVCAR-3 ovarian it was -21.9% (active); with HS 578T breast, 33.8%; in the assay with NCI/ADR-RES ovarian it was -2.7% (active).
Turning to `COC1=CC(=O)c2nc(Cl)ccc2C1=O`, the growth is 74% in the assay with EKVX NSCLC; -69.5% (active) in the assay on SN12C renal; 23.5% with UO-31 renal; 84.2% in the assay on TK-10 renal; 42.6% with ACHN renal; 91.6% with CAKI-1 renal. In addition, the growth in the assay with A498 renal is 108%; in the assay on CCRF-CEM leukemia it was 1.69% (active); with MOLT-4 leukemia, -27.4% (active); in the assay with SR leukemia, 5.55% (active); in the assay with RPMI-8226 leukemia, 3.41% (active); in the assay on OVCAR-8 ovarian it was 7.95% (active). Moreover, the growth in the assay on OVCAR-5 ovarian is 11.6%; in the assay with OVCAR-4 ovarian it was -97% (active); in the assay with SK-OV-3 ovarian, 89.4%; with IGROV1 ovarian it was 20.4%; in the assay on OVCAR-3 ovarian, -2.3% (active); in the assay on HS 578T breast, 74.7%. In the assay on NCI/ADR-RES ovarian, the growth was 5.5% (active).
On to `C/C(=N\O)C1(O)CCCCC1`, for which the growth in the assay on SK-MEL-2 melanoma was 82.9%; in the assay with SN12C renal, 101%; in the assay on UO-31 renal, 96.8%; in the assay with ACHN renal, 97.7%; in the assay on CAKI-1 renal, 99.3%; in the assay with A498 renal it was 99.1%. The growth with CCRF-CEM leukemia was 99.4%; in the assay with MOLT-4 leukemia it was 89.8%; with SR leukemia, 94.3%; in the assay with RPMI-8226 leukemia, 100%; in the assay with OVCAR-8 ovarian, 94.1%; in the assay with OVCAR-5 ovarian, 103%. Besides, the growth with OVCAR-4 ovarian is 110%; in the assay with SK-OV-3 ovarian, 98.1%; in the assay on IGROV1 ovarian it was 97.9%; in the assay with OVCAR-3 ovarian, 94.7%; in the assay with HS 578T breast, 62.5%; with NCI/ADR-RES ovarian, 110%.
Regarding `COCCCC/C(=N\OCCN)c1ccc(C(F)(F)F)cc1`, the growth was 93.1% in the assay with EKVX NSCLC; 94% in the assay on SN12C renal; 74.1% in the assay on UO-31 renal; 98.9% in the assay with TK-10 renal; 98.6% with ACHN renal; 83.5% in the assay on CAKI-1 renal. The growth is 89.1% with A498 renal; 101% with CCRF-CEM leukemia; 96.7% in the assay with MOLT-4 leukemia; 85.8% in the assay with SR leukemia; 100% in the assay with RPMI-8226 leukemia; 102% in the assay with OVCAR-8 ovarian. Moreover, the growth in the assay with OVCAR-5 ovarian is 92.5%; with OVCAR-4 ovarian it was 110%; in the assay on SK-OV-3 ovarian, 105%; in the assay on IGROV1 ovarian it was 105%; in the assay with OVCAR-3 ovarian, 105%; in the assay on HS 578T breast, 97.6%. Moreover, in the assay with NCI/ADR-RES ovarian, the growth is 102%.
For the molecule `O=C(N/N=C/c1ccccc1O)Nc1nn[nH]n1`, the growth is 110% with SK-MEL-2 melanoma; 100% with SN12C renal; 90.2% in the assay with UO-31 renal; 92.8% with ACHN renal; 94.9% in the assay with A498 renal; 98.8% in the assay on CCRF-CEM leukemia. Moreover, the growth in the assay with MOLT-4 leukemia was 109%; with SR leukemia, 102%; in the assay with RPMI-8226 leukemia, 95.6%; in the assay with OVCAR-8 ovarian, 101%; with OVCAR-5 ovarian it was 92.3%; in the assay with OVCAR-4 ovarian, 102%. The growth was 113% in the assay on SK-OV-3 ovarian; 111% in the assay on IGROV1 ovarian; 116% in the assay on OVCAR-3 ovarian; 99% in the assay with HS 578T breast; 109% with NCI/ADR-RES ovarian.
`O=S(=O)(O)CC(O)CN1CCN(CCO)CC1` (configuration not stated): the growth with EKVX NSCLC is 119%; in the assay with SN12C renal it was 110%; in the assay on UO-31 renal, 91.6%; in the assay with TK-10 renal, 116%; in the assay with ACHN renal, 111%; in the assay with CAKI-1 renal, 106%. For the same molecule, the growth in the assay on A498 renal was 106%; in the assay on CCRF-CEM leukemia, 103%; in the assay with MOLT-4 leukemia it was 90.3%; with SR leukemia it was 92.4%; in the assay on RPMI-8226 leukemia, 96.3%; in the assay on OVCAR-8 ovarian, 98.8%. The growth in the assay on OVCAR-5 ovarian was 117%; in the assay on OVCAR-4 ovarian, 114%; with SK-OV-3 ovarian it was 95.3%; in the assay with IGROV1 ovarian it was 124%; in the assay on OVCAR-3 ovarian, 108%; in the assay with HS 578T breast, 104%. Moreover, the growth with NCI/ADR-RES ovarian is 99.7%.
Regarding `CCN(CC)c1ccc2nc3ccc(=[N+](CC)CC)cc-3oc2c1`, the growth is 8.19% (active) with EKVX NSCLC; 0.99% (active) in the assay on SN12C renal; 56% in the assay with UO-31 renal; -26.1% (active) in the assay on TK-10 renal; 8.56% (active) with ACHN renal; 34.9% in the assay on CAKI-1 renal. The growth in the assay on A498 renal is 74.4%; with CCRF-CEM leukemia it was 11.2%; in the assay on MOLT-4 leukemia it was -21.4% (active); in the assay with SR leukemia, 22.5%; with RPMI-8226 leukemia, 6.38% (active); in the assay with OVCAR-8 ovarian, -9.58% (active). The growth with OVCAR-5 ovarian is -30.1% (active); with OVCAR-4 ovarian, -88.7% (active); in the assay on SK-OV-3 ovarian, -9.43% (active); in the assay with IGROV1 ovarian, -31.8% (active); with OVCAR-3 ovarian, -7.91% (active); in the assay with HS 578T breast, 58.1%. In the assay on NCI/ADR-RES ovarian, the growth was 90.3%.
Regarding `O=C(c1ccc(O)cc1)c1ccc(O)cc1`, the growth is 101% in the assay with SK-MEL-2 melanoma; 109% with SN12C renal; 95% in the assay with TK-10 renal; 107% in the assay with ACHN renal; 110% in the assay with CAKI-1 renal; 73.9% in the assay on A498 renal. Besides, the growth in the assay on CCRF-CEM leukemia is 106%; in the assay with MOLT-4 leukemia it was 102%; in the assay on SR leukemia it was 88.7%; with RPMI-8226 leukemia it was 107%; in the assay on OVCAR-8 ovarian, 99.9%; with OVCAR-5 ovarian, 105%. Moreover, the growth in the assay on SK-OV-3 ovarian was 114%; with IGROV1 ovarian, 108%; in the assay on OVCAR-3 ovarian, 111%; with HS 578T breast it was 107%; in the assay on NCI/ADR-RES ovarian, 110%.
For `CCCNc1ccc(C2=NCCCN2)cc1`, the growth with SK-MEL-2 melanoma was 102%; in the assay on SN12C renal it was 109%; in the assay on UO-31 renal, 81.7%; with ACHN renal it was 102%; with CAKI-1 renal it was 101%; in the assay on CCRF-CEM leukemia, 99.1%. Also, the growth is 93.7% with MOLT-4 leukemia; 96.9% in the assay on SR leukemia; 98.2% in the assay with RPMI-8226 leukemia; 95.4% with OVCAR-8 ovarian; 101% in the assay with OVCAR-5 ovarian; 100% in the assay with OVCAR-4 ovarian. The growth was 107% in the assay with SK-OV-3 ovarian; 86% with IGROV1 ovarian; 99.2% in the assay on OVCAR-3 ovarian; 103% in the assay with HS 578T breast; 95.2% in the assay with NCI/ADR-RES ovarian.

The values are drawn from PubChem BioAssay (NCI).
